# aSyn rescue = inhibitors of alpha-synuclein toxicity in yeast; Yeast expressing alpha-synuclein, growth rescue, BacTiter-Glo, 24 h; Potency, µM (doses to about 46.1 µM), for inactives: top-dose growth rescue (activation), hits mostly activators; actives 0.14% (n = 370,000); AID 652106; further: % of control where 0% means no effect; nearly all actives have a fitted effect of over 65% in size
#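 Rescue of yeast growth: cells expressing toxic alpha-synuclein, induced in galactose at OD600 0.02, incubated with compound 24 h at 30 C. ATP luminescence quantified growth; inhibitors of toxicity appear as activators.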
# Mito fusion yeast = blocks mitochondrial division or promotes mitochondrial fusion; S. cerevisiae fusion-defective mutant growth rescue, CellTiterGlo 48 h; Potency, µM (titrated, usually from 46.1 µM), inactives show top-dose growth rescue (activation), hits mostly activators; actives 0.23% (n = 320,000); AID 485298; further: % of control where 0% means no effect; nearly all actives have a fitted effect of over 45% in size
#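 Temperature-sensitive fusion-defective S. cerevisiae (e.g. fzo1-1, mgm1-5) were grown with compound in YPEG medium (3% ethanol, 3% glycerol) for 48 hours at 37C. Growth rescue was measured as viability by CellTiterGlo luminescence after 10 minutes at ambient.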
# A-T KAP1 phos = candidate therapy for ataxia-telangiectasia; AID 485349; F2112 A-T fibroblasts, KAP-1 phosphorylation AlphaLISA; neocarzinostatin DNA damage 30 min before lysis; Potency, µM (top dose mostly 57.5 µM), inactives show at the highest dose activation, actives largely listed as activators; actives 0.19% (n = 320,000); further: % of control where 0% means no effect; nearly all actives have a fitted effect of over 45% in size
#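 ATM-like activity read as KAP-1 phosphorylation via AlphaLISA donor/acceptor antibody pairs after lysis and 6 hr at 25C. Cells were ATM-null patient fibroblasts (F2112, hTERT), dosed 60 min, then exposed to the DSB inducer NCS for 30 min.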
# TDP-43 yeast inh = inhibitors of TDP-43 toxicity in yeast; TDP-43 expressing yeast growth rescue, BacTiter-Glo, 24 h; Potency, µM (doses to about 46.1 µM), inactives show at the top dose growth rescue (activation), most hits filed as activators; actives 1.8% (n = 410,000); further: % of control where 0% means no effect; nearly all actives have a fitted effect of over 50% in size
#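 Yeast expressing TDP-43 (pregrown in raffinose, seeded at OD600=0.02 in galactose medium) exposed to compounds 24 hr at 30 deg C. Growth read by BacTiter-Glo luminescence; rescue of toxicity appears as increased signal.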
# Abeta rescue = A-beta toxicity reversal in yeast; yeast expressing A-beta42, growth rescue, OD600, 48 h; response scale: 0% DMSO, 100% iron-clioquinol control; Potency, µM (doses to about 46.1 µM), usual class: activators; actives 0.063% (n = 410,000); further: nearly all actives have a fitted effect of over 55% in size
#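 Yeast growth medium received pinned compounds, then yeast cells expressing toxic A-beta were added; plates incubated at 30 C for 48 hr. Growth read as absorbance at 600 nm, normalized to DMSO and equimolar FeCl3 plus clioquinol controls.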
# Glioma ERSR ind = ER stress response induction in glioma; U87-MG GRP78 promoter luciferase reporter, 16 h; Potency, µM, for inactives: top-dose activation, usual class: activators; actives 0.02% (n = 420,000); AID 602332; further: series mostly up to about 76 µM; % of control where 0% means no effect; nearly all actives have a fitted effect of over 35% in size
#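 Stably transfected U87-MG glioma cells carrying a GRP78-based luciferase sensor; 16 h compound incubation. Luminescence end-point read 10 min after Bright-Glo addition at room temperature.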
# An asterisk follows results filed as active; i = inactive; ? = inconclusive; nt = no result shown. An excerpt weighted towards active compounds, which were near 2.1% of everything screened. The call rests on the fitted dose curve; in most records, active means well fitted curve in the direction sought with a large enough effect; inconclusive means small, poorly fitted or top-dose-only effect, or another doubt; inactive means no such curve, though single readings can be large; an effect the other way counts as inactive or inconclusive. Potency means the concentration at half of the fitted maximal effect.
SMILES,aSyn rescue,Mito fusion yeast,A-T KAP1 phos,TDP-43 yeast inh,Abeta rescue,Glioma ERSR ind
CC(=O)c1ccc(C(=O)N(Cc2cccnc2)c2nc3c(C)c(C)ccc3s2)cc1,nt,nt,nt,22µM*,i,-3%
Cc1ccc2[nH]c(CSc3nnc(NC(=O)c4ccc(Cl)cc4)s3)cc(=O)c2c1,nt,nt,nt,8%,i,0%
CC1CCCCC1NC(=S)Nc1ccc(SC(F)F)cc1 (stereo unspecified),-29%,-6%,-1%,20µM*,?,-2%
O=[N+]([O-])c1ccccc1SNc1ccccc1,18%,nt,nt,13µM*,i,-4%
O=C(Nc1cc(C(=O)N2CCN(CCO)CC2)c2c(c1)ncn2C1CCCC1)c1ccccc1,nt,nt,nt,nt,nt,-3%
Cn1nc(C(=O)NCCN2Cc3ccccc3OC(c3ccsc3)C2)c2ccccc2c1=O (stereo unspecified),nt,nt,nt,nt,nt,-2%
O=S(=O)(NCc1ccccc1)c1ccc(-c2cnc(C3CC3)o2)cc1,4%,-2%,-16%,5%,i,-5%
O=C(CN1CCCc2ccccc21)NCc1ccc2c(c1)OCO2,15%,3%,4%,11µM*,i,-1%
COC(=O)c1ccc2nc(-c3ccc(C)cc3)c(Cc3cccc(Cl)c3)n2c1,4%,nt,nt,22µM*,i,nt
Cc1scc(-c2n[nH]c(=S)n2Cc2ccccc2)c1C,6%,11%,-6%,?,i,4%
CCC(=O)NC(=S)Nc1ccc(NC(=O)COc2ccc(Cl)c(C)c2)cc1,-2%,-4%,2%,4%,i,2%
O=C(Nc1ccccc1)Nc1cccc2ccccc12,-6%,-6%,1%,11%,i,3%
COc1ccc(C)cc1NC(=O)C(=O)NCC(c1cccnc1)N1CCN(c2ccccc2F)CC1 (stereo unspecified),nt,nt,nt,-10%,i,-2%
C[C@H](NC(=O)OC(C)(C)C)C(=O)NCC1CCC(C(=O)N[C@@H](Cc2ccccc2)C(=O)O)CC1 (stereo partly specified),-1%,17%,3.5µM*,18%,i,-3%
Cc1ccc(S(=O)(=O)N[C@@H](Cc2ccccc2)C(=O)CCl)cc1,-39%,-37%,6%,3.2µM*,i,-12%
Cc1ccc(C(=O)c2cn(Cc3cccc(C)c3)c3nc(C)ccc3c2=O)cc1,nt,nt,nt,20µM*,i,-3%
CC12CCC(O)CC1=CCC1C2CCC2(C)C3=NN=CC3CC12 (stereo unspecified),?,nt,nt,16µM*,i,-3%
COc1cc(SC)ccc1C(=O)N1CCN(c2ccccc2F)CC1,1%,8%,2%,11µM*,i,-5%
OCCCNc1nc(-c2ccccc2)c2cc(Br)ccc2n1,10%,4%,40µM*,4%,i,-4%
S=C1N(c2ccccc2)C(c2ccc(Br)cc2)N2CCCN12 (stereo unspecified),20%,4%,-3%,13µM*,i,-2%
COc1cc(NCc2ccccc2O)c2ncccc2c1,?,4%,4%,-4%,i,0%
CCOC(=O)c1sc(NNC(=O)c2ccc(F)cc2)nc1C,?,14%,0%,14µM*,?,-1%

# Assay outcomes from PubChem BioAssay.
